Measurements published in PubChem BioAssay (NCATS).
Values joined by “and” are separate entries in the source; they are usually repeats but may differ in a detail not shown here. Equal values may be shown once. Results filed as inconclusive are left out. Unmarked numbers belong to inactive results. Active and inactive are the calls of the source. Calls come from the whole dose curve; as a rule, active = well fitted curve in the direction sought with a large enough effect; inconclusive = small, poorly fitted or top-dose-only effect, or another doubt; inactive = no such curve, though single readings can be large; an effect the other way counts as inactive or inconclusive. Positions of bridges follow the written chain, without caps; N, C: chain ends. Non-standard residues stand in square brackets, D forms with d. Residues, ends and D or L forms follow the SMILES beside them. ξ: configuration not given here. *: point of attachment. Octanoyl(6-Me) = CCC(C)CCCCC(=O)*; ξThr(3R) = C[C@@H](O)C(N)C(=O)O; dDab = NCC[C@@H](N)C(=O)O; Dab = NCC[C@H](N)C(=O)O

Legend:
[1] = target: Cellular tumor antigen p53 (Homo sapiens) (UniProt P04637); assay: Primary qHTS for small molecule compounds that upregulate eGFP-tagged delta133p53alpha (in N-terminal) cells. (AID 2060322); settings: NCI-H358 eGFP-delta133p53alpha fluorescence, 24 h; activation: stronger effect = higher value;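 note: cells pre-induced with doxycycline then dosed without doxycycline; series mostly up to about 56 µM; 0% = DMSO vehicle and 100% = reference activator; nearly all actives have a fitted effect of over 75% in size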
Sequence of Cellular tumor antigen p53 (Homo sapiens) (P04637 whole entry, looked up): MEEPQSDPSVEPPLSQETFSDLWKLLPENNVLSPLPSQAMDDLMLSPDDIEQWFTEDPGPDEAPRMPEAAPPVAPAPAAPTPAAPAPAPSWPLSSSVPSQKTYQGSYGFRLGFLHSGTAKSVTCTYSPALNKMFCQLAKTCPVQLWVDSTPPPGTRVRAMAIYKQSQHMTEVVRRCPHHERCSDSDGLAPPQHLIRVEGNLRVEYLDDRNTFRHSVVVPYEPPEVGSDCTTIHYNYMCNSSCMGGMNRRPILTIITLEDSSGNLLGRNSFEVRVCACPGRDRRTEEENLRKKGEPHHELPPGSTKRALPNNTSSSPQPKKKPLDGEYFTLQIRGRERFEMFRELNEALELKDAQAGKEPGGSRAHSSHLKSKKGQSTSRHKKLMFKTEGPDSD
Procedure, shortened: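 NCI-H358 cells pre-induced 24 h with 10 ng/ml doxycycline for eGFP-delta133p53alpha, plated dox-free and exposed 24 h at 37C to titrated compounds. Fixed, Hoechst-stained; gated GFP peak intensity by laser scanning cytometry, normalized to DMSO (0%) and 57.5 uM 5-azacytidine (100%).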

[2] = BET inhibitor-based combinations targeting novel dependencies in MECOM-rearranged (r) AML: MV-4-11 cell line (AID 2202233); note: nearly all actives have a fitted effect of over 45% in size; note: potency is the fitted concentration of half-maximal effect
Procedure, shortened: (§1)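 Seeding density was 500 cells/well, and drug exposure lasted 48 hr under standard culture conditions. Read-out used CellTiter-Glo reagent with a 15 min room-temperature incubation before luminescence measurement; AUC and Z-AUC summarize the normalized responses.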

[3] = BET inhibitor-based combinations targeting novel dependencies in MECOM-rearranged (r) AML: OCI-AML3 cell line (AID 2202232); settings: Potency: OCI-AML3 viability; note: nearly all actives have a fitted effect of over 35% in size; note: potency is the fitted concentration of half-maximal effect
Procedure, shortened: (§2)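 Readout: CellTiter-Glo luminescence. Exposure: 48 h, 11 concentrations, 500 cells/well. Metric: AUC and within-line Z-AUC after DMSO/empty-well normalization.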

[4] = BET inhibitor-based combinations targeting novel dependencies in MECOM-rearranged (r) AML: UCSD-AML1 cell line (AID 2202235); note: nearly all actives have a fitted effect of over 40% in size; note: potency is the fitted concentration of half-maximal effect
Procedure, shortened: as §1

[5] = BET inhibitor-based combinations targeting novel dependencies in MECOM-rearranged (r) AML: AML-191 cell line (AID 2202236; note: nearly all actives have a fitted effect of over 35% in size; note: potency is the fitted concentration of half-maximal effect)
Procedure, shortened: as §2

[6] = BET inhibitor-based combinations targeting novel dependencies in MECOM-rearranged (r) AML: AML-194 cell line (AID 2202237;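 note: plate controls were vehicle wells for no effect and wells without cells for full effect; nearly all actives have a fitted effect of over 40% in size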)
Procedure, shortened: as §2

[7] = BET inhibitor-based combinations targeting novel dependencies in MECOM-rearranged (r) AML: HNT-34 cell line (AID 2202234); note: nearly all actives have a fitted effect of over 35% in size; note: potency is the fitted concentration of half-maximal effect
Procedure, shortened: as §1

[8] = target: Cellular tumor antigen p53 (Homo sapiens) (UniProt P04637); assay: Primary qHTS for small molecule compounds that upregulate eGFP-tagged delta133p53alpha (in C-terminal) cells. (AID 2060324); note: potency is the fitted concentration of half-maximal effect
Procedure, shortened: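 Concentration-response screen: compounds titrated onto pre-induced NCI-H358 D133p53a-eGFP cells, incubated one day, fixed with 3.5% PFA. Per-cell GFP peak intensity was gated, then normalized against intraplate controls.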

O=c1c(-n2ccnn2)c[nH]n1-c1cc(N2CCOCC2)ncn1
activation [1]: 44.9%
Potency [2]: 20.9 µM (active)

CCOC(=O)N1c2ccc(C(F)(F)F)cc2[C@@H](N(Cc2cc(C(F)(F)F)cc(C(F)(F)F)c2)C(=O)OC)C[C@H]1CC
activation [1]: -8.39%
Potency [3]: 4.68 µM (active)
Potency [4]: inactive
Potency [5]: inactive
Potency [6]: inactive

CC(Cc1ccc(O)c(O)c1)(NN)C(=O)O (stereo not drawn)
activation [1]: -5.67%
Potency [3]: inactive
Potency [7]: inactive
Potency [4]: inactive
Potency [6]: inactive

Nc1ncnc2c1ncn2[C@@H]1O[C@H](CO)[C@@H](O)[C@@H]1O
activation [1]: 23.2%
Potency [3]: inactive
Potency [2]: inactive
Potency [5]: inactive
Potency [6]: inactive

CCc1nc(N)nc(N)c1-c1ccc(Cl)cc1
activation [1]: -15.9% and -12.3%
Potency [2]: 14.8 µM (active)
Potency [7]: inactive
Potency [4]: inactive

CC(=O)Oc1ccccc1C(=O)Nc1ncc([N+](=O)[O-])s1
activation [1]: -2.09% and 33.3%
Potency [3]: 18.6 µM (active)
Potency [5]: 20.9 µM (active)

CCC(C)CCCCC(=O)N[C@@H](CCN)C(=O)NC(C(=O)N[C@H](CCN)C(=O)N[C@@H]1CCNC(=O)C([C@@H](C)O)NC(=O)[C@@H](CCN)NC(=O)[C@@H](CCN)NC(=O)[C@@H](CC(C)C)NC(=O)[C@H](Cc2ccccc2)NC(=O)[C@H](CCN)NC1=O)[C@@H](C)O (stereo partly drawn) ({Octanoyl(6-Me)}-[Dab][ξThr(3R)][dDab][dDab][Dab]F[dL][dDab][dDab][ξThr(3R)]; lactam 4-C)
activation [1]: 11.9%
Potency [2]: inactive
Potency [7]: inactive
Potency [4]: inactive
Potency [5]: inactive
Potency [6]: inactive

COc1c(C)cnc(Cn2cnc3c(Cl)nc(N)nc32)c1C
activation [1]: -17.3%
Potency [3]: 0.372 µM (active)
Potency [4]: 0.209 µM (active)

Clc1ccc(C(Cn2ccnc2)OCc2ccc(Sc3ccccc3)cc2)c(Cl)c1 (stereo not drawn)
activation [1]: -3.95% and 8.63%
Potency [2]: 14.8 µM (active)
Potency [7]: 20.9 µM (active)
Potency [4]: 20.9 µM (active)

CC(C)(C)OC(=O)CN(Cc1ccc(Cl)cc1)Cc1ccc([N+](=O)[O-])s1
activation [1]: -41.8%
Potency [3]: 7.42 µM (active)
Potency [4]: inactive
Potency [5]: inactive
Potency [6]: inactive

O=C(O)Cc1cccc(OCCCN(Cc2cccc(C(F)(F)F)c2Cl)CC(c2ccccc2)c2ccccc2)c1
activation [1]: 4.75%
Potency [2]: 20.9 µM (active)

COc1ccc(Nc2cc(-c3cnc(N)nc3)nc(N3CCOCC3)n2)cn1
activation [1]: 24.5%
Potency [2]: 5.25 µM (active)

O=C(Cc1cccc(OC(F)(F)F)c1)Nc1ccc(CCCCc2nnc(NC(=O)Cc3ccccn3)s2)nn1
activation [1]: 7.71%
Potency [3]: inactive
Potency [4]: 0.0209 µM (active)
Potency [5]: 0.118 µM (active)

O=c1cc(-c2ccccc2)oc2cc(O)c(O)c(O)c12
activation [1]: -1.25%
Potency [3]: 7.42 µM (active)
Potency [5]: 18.6 µM (active)

O=C(O)[C@H](O)[C@@H](O)[C@H](O[C@@H]1O[C@H](CO)[C@H](O)[C@H](O)[C@H]1O)[C@H](O)CO
activation [1]: -12.6%
Potency [2]: inactive
Potency [7]: inactive
Potency [4]: inactive
Potency [6]: inactive

O=c1c(O)c(-c2ccc(O)c(O)c2)oc2cc(O)ccc12
activation [1]: -6.9%
Potency [2]: 2.63 µM (active)

NC(=O)[C@@H](CCC(F)(F)F)N(Cc1ccc(-c2ncon2)cc1F)S(=O)(=O)c1ccc(Cl)cc1
activation [1]: 12.6%
Potency [3]: inactive
Potency [4]: inactive
Potency [6]: inactive

O=[N+]([O-])c1ccc2c(c1)S(=O)(=O)C=C2
Potency [8]: 30.1 µM (active)

O=C(c1ccc(F)cc1)N1CCC[C@H](c2nc(-c3ccc(F)cc3)no2)C1
activation [1]: 6.17%
Potency [2]: 18.6 µM (active)
Potency [4]: inactive
Potency [6]: inactive

N#CC(c1ccc(Cl)cc1)c1c(Cl)cc(-n2ncc(=O)[nH]c2=O)cc1Cl (stereo not drawn)
activation [1]: -23%
Potency [2]: inactive
Potency [5]: 16.6 µM (active)
Potency [6]: inactive

Cc1ccc(NC(=O)c2ccc(CN3CCN(C)CC3)cc2)cc1Nc1nc(-c2cccnc2)cs1
activation [1]: 4.59%
Potency [7]: 5.25 µM (active)
Potency [4]: inactive

O=c1cc(-c2ccccc2)oc2c(O)c(O)ccc12
Potency [8]: inactive

C[N+](C)([O-])CCNc1ccc(NCC[N+](C)(C)[O-])c2c1C(=O)c1c(O)ccc(O)c1C2=O
activation [1]: 9.32%
Potency [2]: 0.468 µM (active)
Potency [4]: 9.34 µM (active)

CN=c1nc(-c2ccccc2)n(-c2ccccc2)s1
Potency [8]: inactive

N=C(N)c1ccc2cc(OC(=O)c3ccc(N=C(N)N)cc3)ccc2c1
activation [1]: -10.5%
Potency [4]: 23.5 µM (active)
Potency [5]: 23.5 µM (active)

COc1ccc(CC2SC(=O)NC2=O)cc1C(=O)NCc1ccc(C(F)(F)F)cc1 (stereo not drawn)
activation [1]: -5.55%
Potency [4]: inactive
Potency [5]: inactive
Potency [6]: inactive

CCOC(CN1C(=O)[C@](CC(=O)Nc2ccc(C)cc2)(NC(=O)Nc2ccc(C)cc2)c2ccccc21)OCC
activation [1]: 0.237%
Potency [2]: 23.5 µM (active)
Potency [4]: inactive

Cc1ccc(NC(=O)c2ccc(CN3CCN(C)CC3)cc2)cc1Nc1nccc(-c2cccnc2)n1
activation [1]: -19.4% and -18.4% and -2.86%
Potency [4]: inactive
